Experimental data taken from PubChem BioAssay AID1347076 (National Center for Advancing Translational Sciences (NCATS), 2019).
In all, about 400,000 compounds went through this assay and about 13,000 (3.2%) were called active. Another 18% or so got no clear call; they are omitted. The list comes from a sample in which actives are over-represented; it also holds similar structures and randomly drawn compounds. Unmarked numbers belong to inactive results. Calls follow the shape of the dose curve; as a rule, active = well fitted cell-killing curve with a large enough effect; inconclusive = small, poorly fitted or top-dose-only effect, or effect the other way; inactive = flat fitted curve, though single readings scatter.

Assay: qHTS assay for MDR1-selective chemotherapeutics: Primary screen using the drug-selected MDR subline cells KB-V1; also: nearly all actives have a fitted effect of over 60% in size
Details: KB-V1 MDR cells viability, CellTiter-Glo, 72 h; series mostly up to 46.1 µM; activity change, negative = cytotoxicity: at the top concentration
From the text: A prime difficulty in effectively treating cancer is the development of cellular resistance to multiple structurally unrelated anticancer drugs, a phenomenon known as multidrug resistance (MDR). […] Numerous strategies to overcome P-gp-mediated MDR have been explored, including the design of drugs that evade recognition and efflux, and development of inhibitors to block efflux and restore drug accumulation. […] An alternative approach is to exploit resistance by identifying drugs that target MDR cells over the non-resistant parental cells from which they were selected. […] The development of MDR1-selective agents represents a new strategy for resolving multidrug resistance, as it remains a long-standing clinical challenge for cancer chemotherapy.
Our goal is to identify compounds that selectively kill P-gp-expressing MDR cells. We will identify MDR1-selective compounds by comparing toxicity of compounds in the screening library against parental, drug-naive (KB-3-1) adenocarcinoma cells as well as their drug-selected MDR sub-line (KB-V1). The differential toxicity of compounds against these two cell lines will be used to identify MDR1-selective compounds, whose cytotoxicity is potentiated, rather than diminished, by P-gp expression. This assay will be utilized to conduct a quantitative high-throughput screen (qHTS) in collaboration with the NIH Chemical Genomics Center to identify selective agents, and probe hits arising from the screen will be validated using secondary assays and characterized through a well-established follow-up research program. This screen was run against the entire NCGC library collection of about 400,000 compounds.
NIH Molecular Libraries Probe Production Network [MLPCN]
NIH Chemical Genomics Center [NCGC]
PI: Michael Gottesman, National Cancer Institute, NIH
Briefly, 5 microL of media containing either KB-V1 cells (columns 1-2, 4-48) are dispensed into Greiner white, treated solid-bottom 1536-well assay plates (media-only control is added to column 3). Compounds are then transferred via Kalypsys pin tool equipped with 1536-pin array (10 nL slotted pins, V&P Scientific, San Diego, CA). Following addition of compound, the plates are incubated at 37 degrees C for 72 hours. CellTiter-Glo (2.5 µL/well) is then added, and the plates are read in a ViewLux reader (Perkin-Elmer, clear luminescence filter, 1 second exposure, 1x binning) following a 10 minute incubation. All cells are dispensed in DMEM phenol-red free media containing 10% FBS.
Library plates were screened starting from the lowest and proceeding to the highest concentration. Vehicle-only plates, with DMSO being pin-transferred to columns 5-48, will be inserted uniformly at the beginning and the end of each library in order to monitor and record any shifts in the background, which can be affected by reagent dispensers or loss in enzyme activity over time. Screening data will be corrected, normalized, and concentration-effect relationships will be derived by using publicly-available NCGC, NCATS curve fitting algorithms (http://ncgc.nih.gov/pub/openhts).
% is scaled to controls: 0 for no effect and ±100 for the full control effect; potency is read from the fitted curve at half-maximal effect.

| Compound | activity change, negative = cytotoxicity [%] | Potency |
| --- | --- | --- |
| CC(C)(O)C#Cc1ccc(CNC[C@H]2O[C@@H](n3cnc4c(=O)[nH]c(N)nc43)[C@H](O)[C@@H]2O)s1 | 8.09 | – |
| CC(C)COP(=O)(c1ccc(N(C)C)cc1)C(Nc1ccccc1)c1cccnc1 (stereo not given) | – | 23.1 µM (active) |
| CC1=C(C(=O)Nc2ccccc2Cl)C(c2cccs2)n2ncnc2N1 (stereo not given) | -6.43 | – |
| COc1ccc(NC(=O)C[C@H]2C(=O)N(CCc3ccccc3)C[C@@H]2C)cc1 | -28.9 | – |
| CCOC(=O)N1CCN(C(=O)COc2ccc(Cl)cc2C)CC1 | 0 | – |
| Cc1cc(C(=O)N2CCCC2(C)C(=O)O)c(C)o1 (stereo not given) | 2.01 | – |
| COc1ccc(Cl)cc1NC(=O)CN(C)C(=O)c1cn(-c2ccccc2)nc1-c1cccs1 | -11 | – |
| Cc1ccc(S(=O)(=O)NC2CCCCCC2)cc1 | – | 20.6 µM (active) |
| CCCNC(=O)c1cc(C2CCCCN2S(=O)(=O)c2ccc(C#N)cc2)on1 (stereo not given) | 0.778 | – |
| CCc1nn(CCCN2CCN(c3cccc(Cl)c3)CC2)c(=O)n1CCOc1ccccc1 | – | 6.51 µM (active) |
| O=C(Nc1cccc(OCC(=O)N2CCOCC2)c1)C1CCCCC1 | 14.1 | – |
| COc1cc(OC)cc(C(=O)NC(C(=O)N2CCC2)C(C)C)c1 (stereo not given) | -1.52 | – |
| O=C(Nc1cnn(Cc2ccc(Cl)cc2)c1)C1CCCC1 | – | 20.6 µM (active) |
| CCOc1cc(-c2nc3cc(C)ccn3c2NCC2CCCO2)ccc1O (stereo not given) | – | 2.59 µM (active) |
| Cc1cc(Cl)ccc1NC(=O)Cc1ccc(NC(=O)N2CCCCc3ccccc32)cc1 | 5.96 | – |
| Cc1ccc(CC2(C)C(=O)Nc3ccc(OC(F)(F)F)cc32)cc1 (stereo not given) | 2.43 | – |
| Cc1ccc(NC(=O)c2cc3cc(C)ccc3n2C)cc1 | 0 | – |
| COc1ccc(-n2c(SC)nc3sc4c(c3c2=O)CCN(C(C)=O)C4)cc1 | -5.53 | – |
| Cc1ccc(Cn2c(=O)n(Cc3nc(-c4ccccc4)no3)c(=O)c3cc4c(cc32)OCO4)cc1 | 1.08 | – |
| O=C(NCc1ccccc1)C1CNCC(C(=O)NCc2ccccc2)C1 (stereo not given) | 19.2 | – |
| S=C(NCc1ccc(Cl)cc1)NC12CC3CC(CC(C3)C1)C2 | – | 16.4 µM (active) |
| COc1ccccc1NC(=O)COC(=O)COc1ccccc1F | 14.3 | – |

| Compound | activity change, negative = cytotoxicity [%] | Potency |
| --- | --- | --- |
| CN1CCN(CC(=O)Nc2cccc([N+](=O)[O-])c2)CC1 | -17.3 | – |
| COc1ccc(CNC(=O)c2cc3c(-c4ccccc4F)nn(C)c3s2)c(OC)c1 | -2.11 | – |
| CCOC(=O)c1c(-c2cccc(C)c2)csc1NC(=O)c1c(-c2ccccc2)noc1C | – | 11.6 µM (active) |
| CN(Cc1ccccc1)C(=O)CCS(=O)(=O)c1cc(Br)cc2c1N(C(=O)C1CC1)CC2 | -12.9 | – |
| CCc1cc(C(=O)N(CC)CC(=O)Nc2c(F)cccc2F)sc1C | -25.8 | – |
| O=C(c1ccc(Oc2ccc(Cl)cc2)c([N+](=O)[O-])c1)N1CCCC1 | -2.56 | – |
| CCOC(=O)c1cnc(SCC(=O)NCc2ccco2)nc1N | -0.0889 | – |
| CC(C)Cc1ccc(S(=O)(=O)N2CCN(C(=O)c3ccco3)CC2)cc1 | – | 7.31 µM (active) |
| COc1ccc(NC(=O)c2nc(-n3nc(C)cc3C)ccc2Cl)cc1Cl | -16.4 | – |
| COCCNC(=O)CSc1nc(N)c(NC(=O)c2ccco2)c(=O)[nH]1 | -3.82 | – |
| CCOC(=O)c1nnn(CC(=O)Nc2cccc(F)c2)c1C(=O)OCC | 13.5 | – |
| COC(=O)c1ccc(CSc2nc3ccccc3c(=O)n2-c2cccc(OC)c2)o1 | 3.77 | – |
| Cc1ccc(C)c(N2CCN(S(=O)(=O)c3ccc4c(c3)oc(=O)n4C)CC2)c1 | – | 14.6 µM (active) |
| CC1(C(=O)NCc2ccccc2)CSCC(=O)N1CCCN1CCOCC1 (stereo not given) | -3.51 | – |
| Cc1ccc(CNC(=O)c2c(-c3ccccc3)noc2C)cc1 | 6.43 | – |
| Cc1nonc1NC(=O)c1oc2ccccc2c1C | -3.1 | – |
| COc1ccc(-c2nnc(SCC(=O)Nc3ccc(C(C)C)cc3)nc2-c2ccc(OC)c(OC)c2)cc1OC | 10.8 | – |
| CC(C)CN1C(=O)CN(S(C)(=O)=O)CC1(C)C(=O)NCc1ccccc1 (stereo not given) | 10.6 | – |
| O=c1[nH]c(=O)n(Cc2ccco2)c2c1C(C(F)(F)F)(C(F)(F)F)N=C(c1ccco1)N2 | -26.4 | – |
| CC(C)C[C@H]1CN([C@@H](Cc2ccccc2)CN2CCC[C@@H]2CN2C(=O)C(=O)NC[C@@H]2Cc2ccc(O)cc2)C(=O)C(=O)N1CCc1ccccc1 | 13.8 | – |
| COc1ccc(-c2cc(NC=O)c3ncc(-c4ccccc4)n3c2)cc1OC | – | 18.4 µM (active) |
| O=C(Nc1cc(Br)ccc1F)c1nc[nH]c1C(=O)NCc1ccccc1 | -9.49 | – |

| Compound | activity change, negative = cytotoxicity [%] | Potency |
| --- | --- | --- |
| Cc1ccc(C(=O)NNC(=O)OC(C)(C)C)c(Cl)c1 | 15.5 | – |
| Fc1ccccc1COc1ccccc1CNCc1ccncc1 | – | 6.51 µM (active) |
| CCCC(=O)N1CCN(c2nc3c(OC)ccc(C)c3s2)CC1 | -4.94 | – |
| COc1ccccc1N1CCN(C2C(=O)c3ccccc3N2C(C)=O)CC1 (stereo not given) | 1.8 | – |
| Cc1cc(Br)cn2c(Cc3ccsc3)c(-c3ccc(C#N)cc3)nc12 | 2.33 | – |
| O=C(NNC(=O)c1cc2c(s1)CCCC2)c1ccccc1 | 14.5 | – |
| COc1cc(S(=O)(=O)N2CCN=C2c2ccccc2)ccc1Cl | – | 16.4 µM (active) |
| CC(C)CNC(=O)C1(C)CCCN1C(=O)CSc1ccccc1 (stereo not given) | 2.38 | – |
| Cc1nnc(SCC(=O)N2CCN(c3ccccc3)CC2)n1-c1ccccc1 | -5.39 | – |
| O=C(NC(c1ccc(Cl)cc1)c1cnccn1)C1CCN(Cc2ccc(Cl)cc2)CC1 (stereo not given) | -6.8 | – |
| CCN(CC)CCN(C(=O)c1ccc2c(c1)CCCC2)c1nc2c(OC)cccc2s1 | -19.3 | – |
| CCOc1ccc(CNCc2c(C(=O)O)c(C)n(Cc3cccc(OC)c3)c2C)cc1OC | 0 | – |
| CN(C)CCCN(C(=O)c1ccc(S(=O)(=O)N2CCCCCC2)cc1)c1nc2ccc(Br)cc2s1 | – | 23.1 µM (active) |
| CCOC(=O)c1cnc(SCC(=O)Nc2cccc(OC)c2)nc1N | 11.5 | – |
| COc1ccc(-c2noc(CSc3nc(C)cc(=O)[nH]3)n2)cc1OC | 0 | – |
| O=C(CSc1nc2ccccc2c(=O)n1Cc1ccc(F)cc1)NCC1CCCO1 (stereo not given) | -5.78 | – |
| c1ccc2c(c1)nnn2-c1ccncc1 | 0.884 | – |
| CCCNC(=O)c1cc(C2CCCCN2C(=O)OC)on1 (stereo not given) | 6.18 | – |
| O=C(Nc1nc2ccccc2s1)c1ccc2c(c1)OCO2 | -25.4 | – |
| Cc1[nH]c2ccccc2c1C(=O)CN1CC(C)CC(C)C1 (stereo not given) | -4.45 | – |
| COc1ccc(S(=O)(=O)N2CCN(C(=S)NCC3CCCO3)CC2)cc1OC (stereo not given) | -5.5 | – |
